The values below come from PubChem BioAssay.

Assay [1] can be described thus: StAR promoter reporter inhibitors, counter-screen for LRH-1 inverse agonist project, cell-based, luminescence, high throughput (AID 651611; in the data active = inhibition above about 28%). As to conditions: StAR promoter luciferase reporter counterscreen, at 3.6 µM, hits give high values. For orientation: Counterscreens check selectivity or assay interference.
In assay [2] the target is Nuclear receptor subfamily 5 group A member 2 (Homo sapiens) (UniProt O00482). The assay is described as follows: NR5A2 activity suppression in reporter cells – cell-based, luminescence, confirmation (AID 651613).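 Note: HEK293T cells co-transfected with LRH-1 and StAR promoter luciferase reporter; 0% = vehicle wells and 100% = parental cells lacking receptor.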 The following applies: cell-based LRH-1 luciferase reporter, inverse agonism; at 3.6 µM; hits give high values.
Nuclear receptor subfamily 5 group A member 2 (Homo sapiens), sequence (O00482 whole entry, looked up): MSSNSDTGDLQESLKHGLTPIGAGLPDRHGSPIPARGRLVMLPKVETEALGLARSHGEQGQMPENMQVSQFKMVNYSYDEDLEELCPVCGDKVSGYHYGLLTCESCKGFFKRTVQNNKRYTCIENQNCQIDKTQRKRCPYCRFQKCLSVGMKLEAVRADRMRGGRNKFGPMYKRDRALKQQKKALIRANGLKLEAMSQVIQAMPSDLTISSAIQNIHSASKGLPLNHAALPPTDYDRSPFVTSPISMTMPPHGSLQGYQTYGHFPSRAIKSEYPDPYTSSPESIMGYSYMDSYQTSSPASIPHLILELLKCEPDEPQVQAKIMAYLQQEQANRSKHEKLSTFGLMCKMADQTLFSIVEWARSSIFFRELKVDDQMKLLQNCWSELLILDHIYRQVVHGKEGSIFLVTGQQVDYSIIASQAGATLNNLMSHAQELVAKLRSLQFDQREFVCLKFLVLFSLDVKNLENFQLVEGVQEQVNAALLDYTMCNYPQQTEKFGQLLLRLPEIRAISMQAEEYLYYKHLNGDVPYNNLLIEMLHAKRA
Assay [3] has as its target Steroidogenic factor 1 (Homo sapiens) (UniProt Q13285). The assay is described as follows: inverse agonism at SF1 nuclear receptor – cell-based, luminescence, high throughput, counter-screen for LRH-1 inverse agonist project (AID 651614; in the data active = inhibition above about 44%;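 note: cells cotransfected with StAR promoter reporter and SF1 expression vector; 0% = vehicle on cells with receptor and 100% = vehicle on cells lacking receptor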). As to conditions: cell-based SF1 luciferase reporter, at 3.6 µM, hits give high values.
Assay [4] in a line: compounds suppressing VP16-driven luciferase signal – cell-based, luminescence, high throughput, counter-screen for LRH-1 inverse agonist project (AID 651615; in the data active = inhibition above about 33%). As to conditions: Gal4-VP16 luciferase reporter cells, at 3.6 µM, hits give high values.

SMILES strings stand for the structures. Values without a mark were called inactive. The source made the active and inactive calls. Cut-off read from the data, not from the text of the source, unless noted: active = inhibition above about 42%; inactive = the rest.

Steroidogenic factor 1 (Homo sapiens), sequence (Q13285 whole entry, looked up, the tested form may be a part): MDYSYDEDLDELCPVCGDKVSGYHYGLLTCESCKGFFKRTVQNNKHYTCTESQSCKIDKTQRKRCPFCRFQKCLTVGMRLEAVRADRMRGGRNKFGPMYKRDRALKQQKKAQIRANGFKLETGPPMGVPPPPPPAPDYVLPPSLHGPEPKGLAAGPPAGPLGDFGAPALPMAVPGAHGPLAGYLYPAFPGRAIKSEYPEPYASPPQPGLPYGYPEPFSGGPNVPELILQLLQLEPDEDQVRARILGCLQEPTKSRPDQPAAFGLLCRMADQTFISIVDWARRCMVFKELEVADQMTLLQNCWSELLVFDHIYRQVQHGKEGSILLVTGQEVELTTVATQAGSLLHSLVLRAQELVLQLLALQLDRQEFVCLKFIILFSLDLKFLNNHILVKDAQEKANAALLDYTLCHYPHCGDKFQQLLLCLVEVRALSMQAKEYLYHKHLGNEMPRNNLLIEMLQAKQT

For the compound `COC(=O)c1ccc(NC(=O)CSc2nn3c(=O)c(C)nnc3s2)cc1`, the inhibition (in general, the change of the read-out against control, counted positive when it falls) in assay [1] is 5.82%; in assay [2], 61.3% (active); in assay [3], 56.4% (active); in assay [4], -11.6%.
The like results for `O=C(Cn1ncc2c([nH]c3ccccc32)c1=O)Nc1ccc(CN2CCCCC2)cc1` were, in that order, 5.26%, 60.9% (active), 62.4% (active) and -4.27%.
The like results for `CCc1ccc(N2C=C(C(=O)OC)C(c3ccc(OC)cc3)C(C#N)=C2N)cc1` (stereo unspecified) were, in that order, 48.9% (active), 25.1%, 45.3% (active) and 24.5%.
With `O=C(CCl)N(c1ccc(Cl)cc1)c1c[nH]c2ccccc12`, the inhibition in assay [1] was 25.4%; in assay [2] it was 67.1% (active); in assay [3], 58% (active); in assay [4] it was 30.4%.
The like results for `CC1=[N+](C)c2c(ccc3cccnc23)C1(C)C` were, in that order, 12.2%, 38.6%, 58.7% (active) and 29.2%.
Taken in the same sequence, the figures for `Cc1cc(OCC(=O)N2CCC(O)CC2)c2c(C)cc(=O)oc2c1` were 5.07%, 44.8% (active), 35.2% and -6.7%.
Regarding `S=C(Nc1ccc(Br)cc1)Nc1ccc2c(c1)OCCO2`, the inhibition in assay [1] is -74.4%; in assay [2], -51.1%; in assay [3] it was -27.8%; in assay [4] it was -71.3%.
The like results for `Cc1ccc(CNC(=O)c2ccc([N+](=O)[O-])o2)cc1` were, in that order, 16.4%, 57% (active), 60.8% (active) and -5.02%.
As for `NC(=O)c1oc2ccccc2c1NC(=O)c1ccc([N+](=O)[O-])o1`, the inhibition in assay [1] is 23.2%; in assay [2], 67.6% (active); in assay [3] it was 69.1% (active); in assay [4] it was -9.15%.
The like results for `COc1cccc(C2c3cc4c(cc3OC(N3CCOCC3)C2C)OCO4)c1O` (stereo unspecified) were, in that order, 11.7%, 51.8% (active), 45.3% (active) and 21.4%.
For `CC[C@H](CO)Nc1nc(Nc2cccc(Cl)c2)c2ncn(C(C)C)c2n1`, the inhibition in assay [1] is 26%; in assay [2] it was 49.3% (active); in assay [3], 38.4%; in assay [4], 35.9% (active).
Taken in the same sequence, the figures for `COc1ccc(NC(=O)CSc2nnc(-c3ccccn3)n2N)cc1Cl` were 20.3%, 48.5% (active), 49.4% (active) and 2.01%.
The like results for `O=NN(CCc1ccncc1)c1ccc(OCc2ccccc2)cc1` were, in that order, 3.58%, 73.2% (active), 66.6% (active) and 50.5% (active).
In the case of `COc1cc2c(cc1OC)CN(C(=O)c1cc(=O)c3ccccc3o1)CC2`, the inhibition in assay [1] was 46.3% (active); in assay [2] it was 30.2%; in assay [3], 40.7%; in assay [4] it was 16%.
Take `O=C(COC(=O)CCN1C(=O)C2CC=CCC2C1=O)NCCc1ccccc1` (stereo unspecified): the inhibition in assay [1] is 11.9%; in assay [2], 40.1%; in assay [3], 44.8% (active); in assay [4], 3.03%.
The like results for `COc1ccc(CCNC(=O)c2ccc(CSc3ccc(Cl)cc3)o2)cc1OC` were, in that order, -6.83%, 28.3%, 23.4% and 30.3%.
The like results for `O=C(COC(=O)Cc1ccc(F)cc1)NCCc1ccccc1` were, in that order, 3.74%, 37.8%, 36.3% and -0.51%.
As for `COc1ccc(-c2nn(C)c(=O)c3ccccc23)cc1NS(C)(=O)=O`, the inhibition in assay [1] is 49.6% (active); in assay [2], 53.6% (active); in assay [3], 41.2%; in assay [4], -52.2%.
Taken in the same sequence, the figures for `CS(=O)(=O)N(CC(=O)N1CCN(Cc2ccc3c(c2)OCO3)CC1)Cc1ccc(Cl)cc1` were 12.5%, 63% (active), 44.9% (active) and 36.9% (active).
The like results for `C=CC(=O)Nc1cccc(Oc2ncnc3[nH]cc(-c4cnc5ccccc5c4)c23)c1` were, in that order, 27.3%, 67.9% (active), 65.6% (active) and 18.2%.
The like results for `c1ccc(-c2nc(NCC3CCCO3)c3oc4ccccc4c3n2)cc1` (stereo unspecified) were, in that order, -0.47%, 38.2%, 39.8% and -17.1%.
Turning to `CC(=O)Nc1ccc(NC(=O)COC(=O)Cc2c[nH]c3ccccc23)cc1`, the inhibition is 18.8% in assay [1], 67.4% (active) in assay [2], 53.8% (active) in assay [3] and -15.3% in assay [4].
Turning to `Cc1nc2ccccc2n1/N=C/c1ccc([N+](=O)[O-])o1`, the inhibition was 16.3% in assay [1], 70.9% (active) in assay [2], 68.1% (active) in assay [3] and 15% in assay [4].
In the case of `CC(=O)c1ccc(NC(=S)Nc2cccc3cnccc23)cc1`, the inhibition is 3.88% in assay [1], 5.22% in assay [2], 4.69% in assay [3] and 7.24% in assay [4].
